Records with an inconclusive call do not appear. Activity calls are given as the source filed them. Unless noted, calls follow the shape of the dose curve; as a rule, active = well fitted curve in the direction sought with a large enough effect in the repeat runs; inconclusive = weak or mixed curves; inactive = no such curve, though single readings can be large; an effect the other way counts as inactive or inconclusive. Positions of bridges follow the written chain, without caps; N, C: chain ends. Non-standard residues stand in square brackets, D forms with d. Residues, ends and D or L forms follow the SMILES beside them. *: point of attachment. Dab(CH2SO3H) = N[C@@H](CCNCS(=O)(=O)O)C(=O)O; X3 = CC[C@@H](C)CCCCC(=O)*; Dab = NCC[C@H](N)C(=O)O
Tests used:
[1] = qHTS assay for small molecule agonists of the p53 signaling pathway (AID 651631; calls by dose curve; also: nearly all actives have a fitted effect of over 15% in size)
In short: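 Read-out is beta-lactamase FRET fluorescence measured 2 h after substrate addition at room temperature, in HCT-116 cells with a p53 response element-driven reporter exposed to compounds for 16 h at 37 °C.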

[2] = qHTS assay for small molecules that induce genotoxicity in human embryonic kidney cells expressing luciferase-tagged ATAD5 (AID 651632); also: nearly all actives have a fitted effect of over 15% in size
In short: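 Genotoxicity read-out via ATAD5-luciferase: HEK293T cells, 16 hr compound incubation at 37C, Amplite detection.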

[3] = qHTS assay for small molecule agonists of the p53 signaling pathway - cell viability (AID 651633; calls by dose curve;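 also: p53RE-bla HCT reporter cells with a stable beta-lactamase p53 reporter; nearly all actives have a fitted effect of over 30% in size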)
In short: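 p53RE-bla cells were treated with compound for 16 hours at 37 C. Cytotoxicity was then measured as CellTiter-Glo luminescence after 30 min at room temperature.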

[4] = qHTS assay for small molecules that induce genotoxicity in human embryonic kidney cells expressing luciferase-tagged ATAD5 - cell viability (AID 651634; calls by dose curve; also: nearly all actives have a fitted effect of over 25% in size)
In short: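 Live-cell protease activity (CellTiter-Fluor, fluorescence) indicates viability. HEK293T cells with luciferase-tagged ATAD5; 15.5 hr compound treatment at 37C.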

[5] = qHTS assay for small molecule disruptors of the mitochondrial membrane potential - cell viability (AID 720634; calls by dose curve;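 also: human HepG2 liver cancer cells; nearly all actives have a fitted effect of over 20% in size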)
In short: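 Human hepatoma HepG2 cells were treated for 1 hr with test chemicals, then given m-MPI dye and CellTiter-Glo. Cell viability reflects luminescence proportional to cellular ATP.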

[6] = qHTS assay for small molecule disruptors of the mitochondrial membrane potential (AID 720635)
In short: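 HepG2 cells exposed to compound 1 hr at 37C, then Mito-MPS dye 30 min. Ratio read of aggregate (540/590 nm) versus monomer (490/535 nm) fluorescence.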

[7] = qHTS assay to test for compound auto fluorescence at 590 nm (red) in HepG2 cells (AID 720674)
In short: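 HepG2 cells, 2,000 per well in MEM with 10% FBS, attached overnight at 37 C, then got 23 nL compound or DMSO. After 1 hr at 37 C, 5% CO2, red fluorescence was read at 540/590 nm against Rose Bengal sodium as reference.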

[8] = qHTS assay to test for compound auto fluorescence at 535 nm (green) in HepG2 cells (AID 720675)
[9] = qHTS assay to test for compound auto fluorescence at 460 nm (blue) in HEK293 cells (AID 720678)
In short: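 Cells were seeded and left to adhere for 4-5 hr at 37C. Compounds were then pin-transferred. After an overnight incubation at 37C under 5% CO2, intrinsic fluorescence at 405/460 nm was measured and referenced to triamterene.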

[10] = qHTS assay to test for compound auto fluorescence at 590 nm (red) in HEK293 cells (AID 720679)
In short: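 Each well held 2,000 HEK293 cells in medium containing 10% dialyzed FBS. Following 4-5 hr attachment at 37C, 23 nL test compound or DMSO was added; plates sat overnight, and red fluorescence (540/590nm) was recorded.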

[11] = qHTS assay to test for compound auto fluorescence at 535 nm (green) in HEK293 cells (AID 720680)
[12] = qHTS assay to test for compound auto fluorescence at 460 nm (blue) in HEK293 cell free culture (AID 720681)
In short: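 Compounds were added to cell-free DMEM with 10% FBS and fluorescence read directly. The blue channel used 405 nm excitation and 460 nm emission, with triamterene as the reference fluorophore.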

[13] = qHTS assay to test for compound auto fluorescence at 535 nm (green) in HEK293 cell free culture (AID 720682)
In short: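 Fluorescein serves as the green reference fluorophore; each compound's intrinsic emission at 535 nm (excitation 485 nm) is reported as an equivalent amount of that dye, measured in serum-containing DMEM without cells.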

[14] = qHTS assay to test for compound auto fluorescence at 590 nm (red) in HEK293 cell free culture (AID 720683)
In short: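 Cell-free wells of DMEM with 10% FBS received compound, and intrinsic fluorescence was read at excitation/emission 540/590 nm. Values expressed as equivalence to Rose Bengal sodium.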

[15] = qHTS assay to test for compound auto fluorescence at 590 nm (red) in HepG2 cell free culture (AID 720684)
In short: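 Compound was pinned into wells holding MEM with 10% FBS and no cells, and red fluorescence was read at Ex/Em 540/590 nm. Signal is expressed as auto fluorescence equivalency relative to Rose Bengal sodium.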

[16] = qHTS assay to test for compound auto fluorescence at 460 nm (blue) in HepG2 cell free culture (AID 720685)
In short: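 Compound (23 nL) or DMSO pinned into cell-free MEM with 10% FBS; blue fluorescence read at 405/460 nm excitation/emission, expressed as auto-fluorescence equivalency to triamterene.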

[17] = qHTS assay to test for compound auto fluorescence at 535 nm (green) in HepG2 cell free culture (AID 720686)
[18] = qHTS assay to test for compound auto fluorescence at 460 nm (blue) in HepG2 cells (AID 720687)
In short: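 HepG2 cells in MEM with 10% FBS, attached overnight at 37 C, were exposed to compound or DMSO for 1 hr at 37 C, 5% CO2. Blue fluorescence was read at 405/460 nm, with triamterene as reference fluorophore.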

[19] = target: Glucocorticoid receptor (Homo sapiens) (UniProt P04150); assay: qHTS assay to identify small molecule agonists of the glucocorticoid receptor (GR) signaling pathway (AID 720691; active = well fitted activation curve with a large enough effect in the signal ratio in the repeat runs, not every such curve was filed as active; the % refers to the signal ratio); details: GR-bla HeLa, beta-lactamase reporter ratio, 18 h; activation: at 62.4 µM (top of the series)
Glucocorticoid receptor (Homo sapiens), sequence (P04150 whole entry, looked up): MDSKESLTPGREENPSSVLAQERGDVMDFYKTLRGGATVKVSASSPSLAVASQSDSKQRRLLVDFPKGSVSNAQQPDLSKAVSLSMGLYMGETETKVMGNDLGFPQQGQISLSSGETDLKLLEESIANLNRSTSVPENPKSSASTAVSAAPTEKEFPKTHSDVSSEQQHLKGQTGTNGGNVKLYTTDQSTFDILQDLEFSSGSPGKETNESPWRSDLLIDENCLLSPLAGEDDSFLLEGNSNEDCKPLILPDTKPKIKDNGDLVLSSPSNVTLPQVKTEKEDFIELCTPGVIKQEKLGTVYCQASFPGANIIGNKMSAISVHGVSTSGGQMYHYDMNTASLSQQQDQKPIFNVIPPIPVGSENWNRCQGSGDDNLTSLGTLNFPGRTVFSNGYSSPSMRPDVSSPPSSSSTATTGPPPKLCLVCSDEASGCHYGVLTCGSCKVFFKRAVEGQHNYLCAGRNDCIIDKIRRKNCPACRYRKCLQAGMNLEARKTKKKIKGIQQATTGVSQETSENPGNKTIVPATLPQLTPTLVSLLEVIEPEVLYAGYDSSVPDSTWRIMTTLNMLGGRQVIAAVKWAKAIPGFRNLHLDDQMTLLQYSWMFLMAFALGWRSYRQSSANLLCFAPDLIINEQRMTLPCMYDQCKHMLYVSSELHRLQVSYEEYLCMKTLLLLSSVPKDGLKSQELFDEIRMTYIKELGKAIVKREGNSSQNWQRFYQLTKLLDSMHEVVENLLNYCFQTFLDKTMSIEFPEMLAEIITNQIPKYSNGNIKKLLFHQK
In short: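 Beta-lactamase reporter activity, read as fluorescence intensity, was measured in GR-bla HeLa cells exposed to compounds for 18 h at 37 C and then loaded with LiveBLAzer B/G FRET substrate for 2 h at room temperature.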

[20] = target: Glucocorticoid receptor (Homo sapiens) (UniProt P04150); assay: qHTS assay to identify small molecule antagonists of the glucocorticoid receptor (GR) signaling pathway (AID 720692; active = well fitted inhibition curve with a large enough effect in the signal ratio in the repeat runs, not every such curve was filed as active; the % refers to the signal ratio)
In short: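 Fluorescence from cleaved LiveBLAzer B/G FRET substrate reports GRE-driven beta-lactamase in HeLa cells; compounds are tested against 5 nM dexamethasone (final) over 18 h at 37 C, substrate incubation 2 h at room temperature.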

Measured: Potency

NC(=O)[C@H]1O[C@@H](O)[C@H](O)[C@@H](O)[C@@H]1O
inactive: [1] | [2] | [3] | [4] | [5] | [6] | [7] | [8] | [9] | [10] | [11] | [12] | [13] | [14] | [15] | [16] | [17] | [18] | [19] | [20]

FC(F)(F)COCC(F)(F)F
inactive: [1] | [2] | [3] | [4] | [5] | [6] | [7] | [8] | [9] | [10] | [11] | [12] | [13] | [14] | [15] | [16] | [17] | [18] | [19] | [20]

CC(=O)NC[C@H]1CN(c2ccc(N3CCOCC3)c(F)c2)C(=O)O1
inactive: [1] | [2] | [3] | [4] | [5] | [6] | [7] | [8] | [9] | [10] | [11] | [12] | [13] | [14] | [15] | [16] | [17] | [18] | [19] | [20]

CC(C)CCC[C@@H](C)[C@H]1CC[C@H]2[C@@H]3CC[C@@H]4C[C@H](O)CC[C@]4(C)[C@H]3CC[C@]12C
inactive: [1] | [2] | [3] | [4] | [5] | [6] | [7] | [8] | [9] | [10] | [11] | [12] | [13] | [14] | [15] | [16] | [18] | [19]

O=C(O)c1cc2cc(Cc3cccnc3)ccc2o1
inactive: [1] | [2] | [3] | [4] | [5] | [6] | [7] | [8] | [9] | [10] | [11] | [12] | [13] | [14] | [15] | [16] | [17] | [18] | [19] | [20]

OCl
inactive: [1] | [2] | [3] | [4] | [5] | [6] | [7] | [8] | [9] | [10] | [11] | [12] | [13] | [14] | [15] | [16] | [18] | [19]

CC[C@@H](C)CCCCC(=O)N[C@@H](CCNCS(=O)(=O)O)C(=O)N[C@H](C(=O)N[C@@H](CCNCS(=O)(=O)O)C(=O)N[C@H]1CCNC(=O)[C@H]([C@@H](C)O)NC(=O)[C@H](CCNCS(=O)(=O)O)NC(=O)[C@H](CCNCS(=O)(=O)O)NC(=O)[C@H](CC(C)C)NC(=O)[C@@H](CC(C)C)NC(=O)[C@H](CCNCS(=O)(=O)O)NC1=O)[C@@H](C)O (X3-[Dab(CH2SO3H)]T[Dab(CH2SO3H)][Dab][Dab(CH2SO3H)][dL]L[Dab(CH2SO3H)][Dab(CH2SO3H)]T; lactam 4-C)
inactive: [1] | [2] | [3] | [4] | [5] | [6] | [7] | [8] | [9] | [10] | [11] | [12] | [13] | [14] | [15] | [16] | [17] | [18] | [19] | [20]
